The supplement of paper PMC13380429

System: Vero E6 infected with SARS-CoV-2
Experiment: inhibition of SARS-CoV-2 cytopathic effect; higher = more antiviral protection, active = above 15
Conditions: 48 h

Measured: inhibition of SARS-CoV-2 cytopathic effect

COC(=O)C1=C(C)NC(C)=C(C(=O)OC2CCCN(Cc3ccccc3)C2)C1c1cccc([N+](=O)[O-])c1 (stereo not given) [benidipine]
inactive: 1 nM -0.65% | 8.33 nM -0.51% | 100 nM -1.47% | 833.33 nM -0.97% | 10000 nM -3.67%

Cc1ccc(/N=C/N(C)/C=N/c2ccc(C)cc2C)c(C)c1 [amitraz]
inactive: 1 nM -1.29% | 8.33 nM -0.98% | 100 nM -1.78% | 833.33 nM -1.85% | 10000 nM 0.1%

CC(C)=CCC[C@](C)(O)[C@H]1CC[C@]2(C)[C@@H]1[C@H](O)C[C@@H]1[C@@]3(C)CC[C@H](O)C(C)(C)[C@@H]3[C@@H](O)C[C@]12C [hemomex-s]
inactive: 1 nM -1.07% | 8.33 nM 0.12% | 100 nM 5.17% | 833.33 nM -0.7% | 10000 nM 0.84%

CCCCOCCOc1nc(-c2ccc(C(=O)O)c(F)c2)sc1C
inactive: 1 nM -0.86% | 8.33 nM -0.63% | 100 nM -1.87% | 833.33 nM -1.76% | 10000 nM 2.1%

Oc1ccc([C@@H]2Oc3ccc(O)cc3[C@@H]3CCC[C@@H]32)cc1 [erteberel]
inactive: 1 nM -2.79% | 8.33 nM 0.52% | 100 nM -1.51% | 833.33 nM -4.66% | 10000 nM 2.31%

O=C(O)c1cc(O)c(O)c(O)c1 [gallic-acid]
inactive: 1 nM -1.87% | 8.33 nM 0.61% | 100 nM 3.05% | 833.33 nM -1.88% | 10000 nM 6.6%

COc1ccc(C(=O)c2c(C)n(CCN3CCOCC3)c3cc(I)ccc23)cc1
inactive: 1 nM -3.57% | 8.33 nM -3.84% | 100 nM -3.42% | 833.33 nM -0.63% | 10000 nM 2.05%

CCCN(CCc1cccs1)[C@H]1CCc2c(O)cccc2C1 [rotigotine]
inactive: 1 nM 0.32% | 8.33 nM -0.89% | 100 nM 1.13% | 833.33 nM -1.26% | 10000 nM -6.53%

Cn1c(=O)c2[nH]cnc2n(C)c1=O [aminophylline]
inactive: 1 nM -0.89% | 8.33 nM -0.66% | 100 nM -1.42% | 833.33 nM -0.87% | 10000 nM -0.09%

C[C@H]1COC2=C1C(=O)C(=O)c1c2ccc2c1CCCC2(C)C [cryptotanshinone]
inactive: 1 nM 1.45% | 8.33 nM 0.55% | 100 nM 2.85% | 833.33 nM -1.89% | 10000 nM -2.92%

CN(C)CCNc1nc2cc(O)ccc2c2c1C(=O)c1ccccc1-2
inactive: 1 nM 0.16% | 8.33 nM 1.19% | 100 nM -1.3% | 833.33 nM -7.91% | 10000 nM -23.6%

O=C(NCc1ccc(F)cc1)N1CCN2C(=O)OC(c3ccccc3)(c3ccccc3)[C@@H]2C1 (racemic)
inactive: 1 nM 1.17% | 8.33 nM 1.29% | 100 nM 3.05% | 833.33 nM 3.22% | 10000 nM -6.01%

NC(Cc1ccc(I)cc1)C(=O)O (stereo in doubt) [4-iodo-L-phenylalanine]
inactive: 1 nM 0.62% | 8.33 nM -0.66% | 100 nM 0.54% | 833.33 nM 0.32% | 10000 nM -0.26%

CC(C)(Oc1ccc(C2CC2(Cl)Cl)cc1)C(=O)O (stereo not given) [ciprofibrate]
inactive: 1 nM -2% | 8.33 nM 1.09% | 100 nM -0.52% | 833.33 nM -2.34% | 10000 nM -4.5%

CN(CCOc1ccc(CC2SC(=O)NC2=O)cc1)c1ccccn1 (stereo not given) [rosiglitazone]
inactive: 1 nM -1.76% | 8.33 nM -2.53% | 100 nM -4.45% | 833.33 nM -0.37% | 10000 nM 1.48%

CN1CCN(CC/C=C2/c3ccccc3Sc3ccc(S(=O)(=O)N(C)C)cc32)CC1 [thiothixene]
inactive: 1 nM -3.86% | 8.33 nM -3.67% | 100 nM -4.39% | 833.33 nM -3.71% | 10000 nM 14%

CCOC(=O)Nc1ccc2c(c1)N(C(=O)CCN(CC)CC)c1ccccc1S2 [ethacizin]
inactive: 1 nM -5.42% | 8.33 nM -5.11% | 100 nM -2.38% | 833.33 nM -1.38% | 10000 nM 2.9%

NC(=O)c1cn(Cc2c(F)cccc2F)nn1 [rufinamide]
inactive: 1 nM 2.25% | 8.33 nM 1% | 100 nM 2.89% | 833.33 nM 1.75% | 10000 nM 3.51%

CC(C)CCNc1ncccc1C(=O)N1CCN(Cc2ccccc2)CC1
inactive: 1 nM 0.16% | 8.33 nM 0.21% | 100 nM 1.38% | 833.33 nM 0.33% | 10000 nM -0.35%

O=C(c1ccc(/C=C/c2n[nH]c3ccccc23)cc1)N1CCNCC1
inactive: 1 nM 0.11% | 8.33 nM 1.26% | 100 nM 0.85% | 833.33 nM 0.22% | 10000 nM -1.99%
